Experiment [1] in a line: growth inhibition of DIPG glioma cells, dose response, cell-based, SU-DIPG-XVII, MIPE5.0, CellTiter-Glo, qHTS (AID 1347060; cut-off not given, nearly all actives have AC50 up to about 26 µM;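 on AC50: cells exposed to compound for 48 hours before viability readout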). As to conditions: SU-DIPG-XVII viability, CellTiter-Glo ATP luminescence. (In general: ATP-based viability assays read luminescence as a measure of living cells.)
Experiment [2] is described as follows: growth inhibition of DIPG glioma cells, dose response, cell-based, JHH-DIPG-1, MIPE4.0, CellTiter-Glo, qHTS (AID 1347062; cut-off not given, nearly all actives have AC50 up to about 27 µM;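 on AC50: cells exposed to compound for two days before readout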). Particulars: JHH-DIPG-1 viability, CellTiter-Glo ATP luminescence.
The nature of experiment [3]: viability loss in pontine glioma line – cell-based, SU-DIPG-XXV, MIPE5.0, CellTiter-Glo, qHTS, dose response (AID 1347065; cut-off not given, nearly all actives have AC50 up to about 26 µM;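 further: cells exposed to compound for 48 hours before ATP readout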). Particulars: CellTiter-Glo ATP luminescence.
Experiment [4] is described as follows: SU-DIPG-VI glioma cell viability, MIPE4.0 library, CellTiter-Glo luminescence, qHTS (AID 1347066; cut-off not given, nearly all actives have AC50 up to about 30 µM;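 further: cells exposed to compound for 48 hours before readout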). As to conditions: CellTiter-Glo ATP luminescence.
Experiment [5] in a line: sensitizers of A549 cells to miR-34 induction, primary screen, imaging, A549 dox-inducible miR-34, nuclei and caspase counts (AID 1347080;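 active means compounds whose cell count with miR-34 switched on is under 0.7 times the count with it off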). As to conditions: A549 miR-34 inducible, Hoechst nuclei count, 48 h.
The nature of experiment [6]: modifiers of HSF1 nuclear foci, imaging, Selleck Cancer Library (AID 1347162; in the data active means plate-normalised HSF1 focus index below about 0.46). Particulars: human cells, at 10 µM; SSMD: measured here: HSF1 foci SSMD mean; cell count: measured here: cell number; plate-normalised HSF1 focus index: stronger effect = lower value.
Experiment [7] in a line: survival rescue of mitochondrial mutant cells in low glucose, primary screen, MELAS cybrids, Rieske KO mouse fibroblasts, CellTiter-Glo (AID 1508586;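 active means mean z-score across replicates of 1.96 or higher in either the MELAS or the Rieske mutant cell line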;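 further: z relative to plate mean and SD of compound and empty wells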).
Experiment [8] can be described thus: ovarian cancer cell viability with rucaparib, profiling panel, oncology-focused library, rucaparib conditional (AID 1508598). Particulars: patient-derived ovarian cancer cells, CellTiter-Glo viability, 144 h, stronger effect = lower value.
Experiment [9] in a line: growth inhibition of DIPG glioma cells, dose response, cell-based, SU-DIPG-XIII, MIPE5.0, CellTiter-Glo, qHTS (AID 1347064; cut-off not given, nearly all actives have AC50 up to about 23 µM;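 on AC50: cells exposed to compound for 48 hours before the viability read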). As to conditions: SU-DIPG-XIII viability, CellTiter-Glo ATP luminescence.
Experiment [10] in a line: SU-DIPG-XXV glioma cell viability, MIPE5.0 library, qHTS (AID 1347068; cut-off not given, nearly all actives have IC50 up to about 30 µM). In general terms: In qHTS, concentration-response curves come from the screen itself.
Experiment [11] can be described thus: JHH-DIPG-1 glioma cell viability, MIPE5.0 library, CellTiter-Glo luminescence, qHTS (AID 1347067; cut-off not given, nearly all actives have AC50 up to about 26 µM;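 further: cells exposed to compound for 48 hours before readout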). As to conditions: JHH-DIPG-1 glioma viability, CellTiter-Glo ATP luminescence.
Where [12] appears, read: stronger effect = lower value, cell number ratio, induced over uninduced.
The mark [13] stands for this setting: measured here: relative caspase fold change +Dox/-Dox.
Setting [14] is: measured here: total cells with miR-34 induction, stronger effect = lower value.
[15] abbreviates: measured here: total cells without miR-34 induction.
The mark [16] stands for this setting: MELAS cybrid survival, CellTiter-Glo 48 h, stronger effect = higher value.
Setting [17] is: Rieske KO mouse fibroblast survival, CellTiter-Glo 72 h.

Inconclusive results are not listed. Active and inactive are the calls of the source.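 How the source made its calls, unless noted: active means normalized viability below 100% at a tested concentration; inactive means the rest.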

In the case of `CCN(CCO)CCCOc1ccc2c(Nc3cc(CC(=O)Nc4cccc(F)c4)[nH]n3)ncnc2c1`, the AC50 (usually the midpoint of the concentration-response curve, whichever way the signal moves) in [1] was 0.235 µM (active); in experiment [3], 0.148 µM (active). The result in experiment [2] and in experiment [4] was inactive. Besides, the fold change is 0.945 (inactive) in [5] (setting [12]) and 0.861 in [5] (setting [13]). Also, the values for the cell count in experiment [5] (setting [14]), in [5] (setting [15]) and in [6] were 2110, 2230 and 7480, respectively. This compound also showed an SSMD in experiment [6] of 1.14. For the same compound, in experiment [6], the plate-normalised HSF1 focus index was 1.04 (inactive). Also, the z-score in experiment [7] (setting [16]) was -0.237 (inactive); in experiment [7] (setting [17]), 0.586. The viability (commonly a read-out of living cells in per cent, often relative to untreated cells) was 106% (inactive) in experiment [8] (at 0.000305 µM, OCI-C5x cells, with rucaparib 10 µM, 100% = cells with rucaparib alone); 113% (inactive) in experiment [8] (at 0.000305 µM, OCI-C5x cells, without rucaparib); 110% (inactive) in experiment [8] (at 0.000305 µM, OCI-P5x cells, with rucaparib 20 µM, 100% = cells with rucaparib alone); 110% (inactive) in experiment [8] (at 0.000305 µM, OCI-P5x cells, without rucaparib); 103% (inactive) in experiment [8] (at 0.00122 µM, OCI-C5x cells, with rucaparib 10 µM, 100% = cells with rucaparib alone); 118% (inactive) in [8] (at 0.00122 µM, OCI-C5x cells, without rucaparib). In addition, the viability was 115% (inactive) in [8] (at 0.00122 µM, OCI-P5x cells, with rucaparib 20 µM, 100% = cells with rucaparib alone); 108% (inactive) in experiment [8] (at 0.00122 µM, OCI-P5x cells, without rucaparib); 114% (inactive) in experiment [8] (at 0.00488 µM, OCI-C5x cells, with rucaparib 10 µM, 100% = cells with rucaparib alone); 112% (inactive) in experiment [8] (at 0.00488 µM, OCI-C5x cells, without rucaparib); 115% (inactive) in experiment [8] (at 0.00488 µM, OCI-P5x cells, with rucaparib 20 µM, 100% = cells with rucaparib alone); 111% (inactive) in experiment [8] (at 0.00488 µM, OCI-P5x cells, without rucaparib). Also, the viability was 109% (inactive) in [8] (at 0.0195 µM, OCI-C5x cells, with rucaparib 10 µM, 100% = cells with rucaparib alone); 91.6% (active) in experiment [8] (at 0.0195 µM, OCI-C5x cells, without rucaparib); 104% (inactive) in [8] (at 0.0195 µM, OCI-P5x cells, with rucaparib 20 µM, 100% = cells with rucaparib alone); 106% (inactive) in [8] (at 0.0195 µM, OCI-P5x cells, without rucaparib); 81% (active) in experiment [8] (at 0.0781 µM, OCI-C5x cells, with rucaparib 10 µM, 100% = cells with rucaparib alone); 77.3% (active) in experiment [8] (at 0.0781 µM, OCI-C5x cells, without rucaparib). Further, the viability in experiment [8] (at 0.0781 µM, OCI-P5x cells, with rucaparib 20 µM, 100% = cells with rucaparib alone) is 104% (inactive); in [8] (at 0.0781 µM, OCI-P5x cells, without rucaparib) it was 80.5% (active); in experiment [8] (at 0.313 µM, OCI-C5x cells, with rucaparib 10 µM, 100% = cells with rucaparib alone), 65.1% (active); in experiment [8] (at 0.313 µM, OCI-C5x cells, without rucaparib), 80.3% (active); in [8] (at 0.313 µM, OCI-P5x cells, with rucaparib 20 µM, 100% = cells with rucaparib alone), 82.3% (active); in experiment [8] (at 0.313 µM, OCI-P5x cells, without rucaparib) it was 65.3% (active). Also, the viability in experiment [8] (at 1.25 µM, OCI-C5x cells, with rucaparib 10 µM, 100% = cells with rucaparib alone) is 83.4% (active); in [8] (at 1.25 µM, OCI-C5x cells, without rucaparib), 83% (active); in experiment [8] (at 1.25 µM, OCI-P5x cells, with rucaparib 20 µM, 100% = cells with rucaparib alone) it was 86.7% (active); in experiment [8] (at 1.25 µM, OCI-P5x cells, without rucaparib) it was 62% (active); in experiment [8] (at 5 µM, OCI-C5x cells, with rucaparib 10 µM, 100% = cells with rucaparib alone), 107% (inactive); in experiment [8] (at 5 µM, OCI-C5x cells, without rucaparib), 95.3% (active). For the same compound, the viability in experiment [8] (at 5 µM, OCI-P5x cells, with rucaparib 20 µM, 100% = cells with rucaparib alone) is 83.1% (active); in experiment [8] (at 5 µM, OCI-P5x cells, without rucaparib), 58.7% (active).

Turning to `COc1ccc(C2=N[C@H](c3ccc(Cl)cc3)[C@H](c3ccc(Cl)cc3)N2C(=O)N2CCNC(=O)C2)c(OC(C)C)c1`, the AC50 in experiment [1] was 14.8 µM (active); in [2], 23.5 µM (active); in [9], 16.6 µM (active); in experiment [3], 10.5 µM (active). Moreover, the outcome in [4] and in experiment [10] was inactive.

Turning to `Cc1cc(-c2ncc(CC(=O)Nc3ccc(-c4cnccn4)cn3)cc2C)ccn1`, the compound was called inactive in [1], in [2], in experiment [9], in experiment [4] and in experiment [10]. Moreover, the fold change in experiment [5] (setting [12]) is 0.911 (inactive); in experiment [5] (setting [13]), 0.406. Besides, the cell count came to 6130 in experiment [5] (setting [14]) and 6730 in experiment [5] (setting [15]). For the same compound, the values for the z-score in experiment [7] (setting [16]) and in experiment [7] (setting [17]) were -0.348 (inactive) and 0.85, respectively.

In the case of `COc1cc2c(cc1OC)CC(=O)N(CCCN(C)C[C@H]1Cc3cc(OC)c(OC)cc31)CC2`, the compound was called inactive in experiment [1], in experiment [2], in [9], in experiment [3], in experiment [4] and in [11]. Besides, the call in experiment [10] was inactive.

Source of the values: PubChem BioAssay.
